# Screening data deposited in PubChem BioAssay by National Center for Advancing Translational Sciences (NCATS).
# IL-2 act: IL-2 activation; 360,000 tested, 0.065% active; AID 652025; activation, % (series mostly up to about 46 µM); IL-2 activation reporter assay, cell-based qHTS; stimulated with anti-CD3/CD4/CD28 beads; in transgenic mouse T cells; in the data active = activation above about 50%; inconclusive = mostly about 30% to 49%; also: 0% is about no effect
#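 Unstimulated transgenic mouse T cells preincubated 60 min with compound, then stimulated with anti-CD3/anti-CD4-coated beads plus anti-CD28 for 18 h at 37 degrees C. IL-2 response read as EGFP and DsRed fluorescence by plate cytometry.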
# RXFP1 antagonist: RXFP1 (human) relaxin receptor antagonism | HEK293-RXFP1, relaxin-stimulated cAMP HTRF, 30 min; stronger effect = lower value | 350,000 tested, 0.59% active | activity change, negative = inhibition, % at 57.5 µM;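 active = activity change of -60% or lower, but not beyond a set lower limit; inconclusive = change between -60% and -40%, or beyond the set limit; inactive = change above -40%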; also: % is scaled to controls: 0 for no effect and ±100 for the full control effect
# Target sequence (Q9HBX9 whole entry, looked up): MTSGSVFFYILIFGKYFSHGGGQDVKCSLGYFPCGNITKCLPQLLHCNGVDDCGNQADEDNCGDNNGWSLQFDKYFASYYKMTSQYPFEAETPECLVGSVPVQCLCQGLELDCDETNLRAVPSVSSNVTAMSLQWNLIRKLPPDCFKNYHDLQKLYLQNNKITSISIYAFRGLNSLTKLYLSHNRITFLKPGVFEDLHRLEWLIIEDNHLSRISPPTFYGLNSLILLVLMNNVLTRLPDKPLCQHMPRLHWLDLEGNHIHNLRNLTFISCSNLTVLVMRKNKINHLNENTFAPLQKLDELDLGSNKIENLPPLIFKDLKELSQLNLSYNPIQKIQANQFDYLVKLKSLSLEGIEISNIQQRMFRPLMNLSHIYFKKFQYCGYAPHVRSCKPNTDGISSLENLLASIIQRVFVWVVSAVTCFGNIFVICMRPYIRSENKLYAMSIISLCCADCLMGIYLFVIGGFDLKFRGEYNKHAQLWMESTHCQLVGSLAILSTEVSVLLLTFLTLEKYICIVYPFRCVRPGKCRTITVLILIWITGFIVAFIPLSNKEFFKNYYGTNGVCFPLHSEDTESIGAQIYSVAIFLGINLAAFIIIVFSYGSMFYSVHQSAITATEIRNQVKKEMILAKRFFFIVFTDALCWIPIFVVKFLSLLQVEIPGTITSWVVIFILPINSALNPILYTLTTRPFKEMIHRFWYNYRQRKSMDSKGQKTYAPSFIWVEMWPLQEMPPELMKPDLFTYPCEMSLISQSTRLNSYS
# Giardia kill: Giardia lamblia killing; AID 540267; Giardia lamblia trophozoite viability; 340,000 tested, 0.15% active; activity change, % at 7.66 µM, hits read low; in the data active = activity change below about -80%; inconclusive = between about -30% and that limit;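 also: parasites exposed to compound for two days anaerobically before the ATP read; % is scaled to controls: 0 for no effect and ±100 for the full control effect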
#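 Giardia lamblia trophozoites (100 cells/well) were incubated with compounds for 48 h at 37 deg C under anaerobic conditions. Viability was read as ATP content by one-step luminescence after 15-30 min at room temperature.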
# BRCA1 expr act: activators of BRCA1 expression; MCF7-BRCA1-FFLuc reporter, luminescence, 48 h; response scale: scaled: vehicle 0%, 10 µM genistein 100%; Potency, µM (top dose mostly 46.1 µM), inactives show at the highest dose activation, hits mostly activators; 380,000 tested, 1.1% active; AID 624202; also: potency is read from the fitted curve at half-maximal effect; nearly all actives have a fitted effect of over 80% in size
#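 Cells: MCF7-BRCA1-FFLuc, 2000/well. Exposure: 48 h, 37 °C, 5% CO2. Read: luminescence, 15 min post-substrate. Controls: genistein 10 microM (maximal activation), DMSO (neutral).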
# RXFP1 ag: activates the human relaxin receptor RXFP1; Q9HBX9; HEK293T-RXFP1 cAMP TR-FRET, 30 min; response scale: percent of porcine relaxin response, buffer zero; Potency, µM (series often up to 57.5 µM), for the others: at the top dose activation, hits mostly activators; 370,000 tested, 0.3% active; also: potency is read from the fitted curve at half-maximal effect; % is scaled to controls: 0 for no effect and ±100 for the full control effect; nearly all actives have a fitted effect of over 60% in size
#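 cAMP rise read by TR-FRET after 30 min, 37C compound exposure (up to 58 uM) in RXFP1-transfected HEK293 cells with Ro 20174 present. EC50 from Hill-equation fits, with 29 nM porcine relaxin as 100% and buffer as basal.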
# NPSR antag: neuropeptide S receptor (human) antagonism, cAMP; 220,000 tested, 1% active; Q6W5P4; Potency, µM (top dose mostly 38.3 µM), for the others: at the top dose activity change, negative = inhibition, hits mostly inhibitors; CHO-NPSR cells, cAMP TR-FRET, antagonist mode; also: potency is read from the fitted curve at half-maximal effect; % is scaled to controls: 0 for no effect and ±100 for the full control effect; nearly all actives have a fitted effect of over 50% in size
# The depositor's hits bear a star; ? = inconclusive; . = not tested or not shown; [ ] = remark or other dose. Compounds with a hit are over-represented: about 1.9% of the library has one in this group of screens. Unless noted, calls follow the shape of the dose curve; as a rule, active = well fitted curve in the direction sought with a large enough effect; inconclusive = small, poorly fitted or top-dose-only effect, or another doubt; inactive = no such curve, though single readings can be large; an effect the other way counts as inactive or inconclusive.
SMILES,IL-2 act,RXFP1 antagonist,Giardia kill,BRCA1 expr act,RXFP1 ag,NPSR antag
CCc1ccc2oc(-c3ccc(C)c(NC(=O)c4ccc(C#N)cc4F)c3)nc2c1,.,.,.,-6%,6%,.
COc1ccc(NC(=S)c2ccccc2)cc1,0,8,-13,7.9µM*,2%,2%
OCc1ccccc1O,.,-12,.,.,.,.
Cc1cccc2sc(N(CCCN(C)C)C(=O)CCc3ccccc3)nc12,-1,-85*,8,-60%,-1%,-17%
N/C(=N\OC(=O)c1ccccc1)c1ccncc1,0,-2,-12,-1%,-1%,10%
O=C(O)COc1ccc(/C=N/NC(=O)c2cn(-c3ccccc3)nc2-c2ccccc2)cc1,0,-19,-3,-3%,-1%,.
O=C(CCc1ccccc1)Nc1ccc2ccccc2n1,-4,11,-13,7.1µM*,3%,-10%
Cc1ccccc1N1C(=O)c2sc3nc4c(c(=O)n3c2C1=O)CCC4,1,5,28,2%,2%,?
COc1cccc(NC(=O)N2CCc3ccccc3C2)c1,1,5,3,11µM*,1%,.
O=P(c1ccccc1)(c1ccccc1)c1nc(-c2ccc(Cl)cc2)oc1N1CCOCC1,-4,-39,11,-26%,14%,10µM*
N#C/C(=C\c1ccc(O)cc1)c1nc2ccccc2o1,57*,9,-17,?,0%,-51%
COc1cc(C2C(C(=O)c3cc4ccccc4o3)=C(O)C(=O)N2c2cc(C)on2)cc(OC)c1OC (stereo not given),-3,6,8,11%,?,.
C=CCNC(=O)CC1C(=O)NCCN1Cc1ccc(-c2ccccc2)cc1 (stereo not given),1,-2,42,1%,1%,7%
CC12CCC(C(=O)Nc3nc4ccc(Br)cc4s3)(OC1=O)C2(C)C (stereo not given),1,?,4,8.9µM*,-1%,-34%
CC(=O)N(c1ccc(Cl)cc1)C1SC(=O)N(c2ccccc2)C1=O (stereo not given),.,.,-8,16%,.,.
Nc1nc(Cl)nc2c1ncn2[C@@H]1O[C@H](CO)[C@@H](O)[C@@H]1F,.,9,.,.,.,.
CCc1ccc(OCCCn2c(CCNC(=O)C3CCCCC3)nc3ccccc32)cc1,.,.,-3,10%,.,.
N[C@H](C(=O)O)[C@@H](O)c1ccc(O)c(O)c1,.,19,.,.,.,.
O=C(NCCN1CCCCC1)Nc1cccc(Cl)c1Cl,-2,-77*,22,13%,3%,.
Cc1ncc([N+](=O)[O-])n1CCOC(=O)NC(NCc1ccccc1Cl)C(Cl)(Cl)Cl (stereo not given),-1,2,-119*,0%,0%,3%
COc1cccc(NC(=O)Nc2ccccc2Br)c1,-2,3,5,10µM*,-1%,30%
Ic1ccc(Nc2nc(NCCN3CCOCC3)nc(N3CCCC3)n2)cc1,.,.,.,-33%,.,.
CC(C)(C)c1ccc(/C([O-])=C(/C(=S)NCc2ccco2)[n+]2ccccc2)cc1,.,.,.,.,25µM*,?
O=C(CNC(=O)C(c1ccccc1)c1ccccc1)OCC(=O)c1ccc2ccccc2c1,.,.,6,6%,.,.
Nn1c(SCc2cccc(F)c2)nnc1-c1cccnc1,-1,-12,7,0%,2%,-8%
SMILES,IL-2 act,RXFP1 antagonist,Giardia kill,BRCA1 expr act,RXFP1 ag,NPSR antag
O=C(c1ccc(F)cc1)c1cnc(Nc2ccccc2)s1,-3,-23,-18,2µM*,6%,-1%
Cc1ncc([N+](=O)[O-])n1CC(=O)Nc1ccc(Cl)cc1,2,9,11,3%,0%,.
Cc1cc(C(=O)COC(=O)c2ccc(O)cc2O)c(C)n1-c1ccccc1,-8,-87*,12,?,-3%,.
CSc1cccc(NC(=O)c2sc3nc4n(c(=O)c3c2C)CCC4)c1,0,-4,26,8.9µM*,4%,.
O=C1/C(=C/c2ccncc2)SC(=S)N1N1CCOCC1,3,-34,6,-2%,-1%,6%
COc1ccc(CCn2c3c(c(=O)[nH]c2=S)CN(c2ccccc2)CN3)cc1OC,.,.,-9,5%,.,.
COc1ccccc1NC(=O)CCNS(=O)(=O)c1ccc2c(c1)CCCC(=O)N2,.,.,.,-10%,-2%,.
Cc1ccc(C)c(N2CCN(C(=O)CCCn3c(=S)[nH]c4cc5c(cc4c3=O)OCO5)CC2)c1,1,-102*,18,1%[1.84 µM],0%,-19%[46.1 µM]
S=c1nc[nH]c2n[nH]nc12,.,.,.,0%,.,.
Cc1nnc(SCC(=O)NC(=O)Nc2ccc3c(c2)OCCO3)n1N,1,3,0,10µM*,-4%,-1%[7.67 µM]
Cc1ccc(/C=N/NC(=O)C(O)c2ccccc2)o1 (stereo not given),-1,5,-10,-2%,0%,2%
Cc1ccc(C)c(OCc2cc(C(=O)N3C[C@@H](C)O[C@@H](C)C3)no2)c1,-4,-4,-21,4.5µM*,-1%,.
COc1ccccc1N1CCN(Cc2cc(Br)c(O)c3ncccc23)CC1,-5,-92*,0,-76%,-2%,-23%[46.1 µM]
CN(C(=O)CSc1ccc2c(c1)OCCO2)c1ccccc1,0,-1,9,10µM*,.,.
CCNC(=S)NNC(=O)c1cc(-c2ccc(OCC)cc2)nc2ccccc12,-3,-10,-81*,-48%,1%,-1%[46.1 µM]
c1ccc2c(c1)Nc1cc3ccccc3cc1S2,-3,-10,-21,7.1µM*,1%,?
CN1C(=O)/C(=C/c2ccc(OC(=O)c3ccco3)cc2)SC1=S,56*,-4,-13,-4%,3%,.
CCCCS(=O)(=O)N[C@@H](Cc1ccc(OCCCCC2CCNCC2)cc1)C(=O)O,.,-14,.,.,.,.
O=C(C=Cc1ccccn1)c1ccccc1,0,-65*,-25,-77%,.,.
CCCN1C(=O)c2ccccc2NC1c1ccc(OC)c(COc2ccc([N+](=O)[O-])cc2)c1 (stereo not given),.,.,12,0%,.,.
CSc1cccc(NC(=S)N(CCCN2CCCC2)Cc2cccn2Cc2ccc(Cl)cc2)c1,-5,-24,4,-88%,3%,5µM*
N#C/C(C(=O)c1ccccc1)=C1/CCCCCN1,0,7,3,4µM*,0%,19%[7.67 µM]
Clc1nc(NCc2ccco2)c2[nH]cnc2n1,.,.,-25,3%,.,.
O=C(NCc1ccc2c(c1)OCO2)Nc1ccc(Cl)cc1,-1,2,-25,11µM*,2%,.
O=C(Nc1ccc2c(c1)CCCN2C(=O)c1cccs1)c1cccc(C(F)(F)F)c1,.,-4,.,.,0%,.
